According to the supplement of paper PMC10037445:
Whole data set: some 2,900 compounds, median “IRF Lucia reporter activity, fold change vs agonist alone” near 0.9, cut for the highest 2% near 2.8. Shown is part of a subset that was picked to be rich in the highest values.

How the values were obtained:
RAW-Dual [1] = assay: IRF Lucia reporter activity, fold change vs agonist alone; higher = enhanced IRF activity; settings: library stock concentration (final ~1000-fold dilution): 10 mM; cytotoxicity flag (confluency mask): not cytotoxic; agonist: MPLA (TLR4) […]
Outline: (§1)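 RAW-Dual macrophages were seeded in DMEM at 50,000 cells/well in 384-well plates, given 50 nL of library stock by pin tool, and given a PRR agonist 1 h later. Plates were held at 37 °C, 5% CO2 for 20 hours, after which supernatant was read for IRF by QuantiLuc luminescence and for NF-κB by QuantiBlue absorbance at 620 nm. Reporter activity is expressed as fold change over wells that received agonist alone. A well was called cytotoxic when IncuCyte confluency fell below 70% of agonist controls in both mask sets.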

RAW-Dual [2] = assay: IRF Lucia reporter activity, fold change vs agonist alone; cytotoxicity flag (confluency mask): not cytotoxic; higher = enhanced IRF activity
Outline: as §1

[3] = agonist: 3'3'-cGAMP (STING) 10 ug/mL

Which “IRF Lucia reporter activity” value (RAW-Dual [1]) does the source give for `CC1(c2cc(-c3cncnc3)c(F)cc2F)CCSC(N)=N1` (stereo unspecified) here?
Its value is 0.717.

`CC1(c2cc(-c3cncnc3)c(F)cc2F)CCSC(N)=N1` (stereo unspecified) (library stock concentration (final ~1000-fold dilution): 10 mM) was tested. Which “IRF Lucia reporter activity” value (RAW-Dual [2]; [3]) did it give?
Its value is 0.823.

And the “IRF Lucia reporter activity” value (RAW-Dual [2]; agonist: LPS (TLR4) 0.1 ug/mL)?
The value was 0.805.

`CCC(C)Nc1cc(C(=O)NC2CC3CCC(C2)N3c2ccc(C(=O)C3CC3)cn2)c(C)cc1C(N)=O` (stereo unspecified) (library stock concentration (final ~1000-fold dilution): 10 mM) was tested. Which “IRF Lucia reporter activity” value (RAW-Dual [2]; [3]) did it give?
The value was 0.482.

What about the “IRF Lucia reporter activity” value (RAW-Dual [2]; agonist: LPS (TLR4) 0.1 ug/mL) of the same compound?
Its value is 0.924.

For `CCC(C)Nc1cc(C(=O)NC2CC3CCC(C2)N3c2ccc(C(=O)C3CC3)cn2)c(C)cc1C(N)=O` (stereo unspecified), which “IRF Lucia reporter activity” value (RAW-Dual [1]) is on record?
Its value is 0.838.

`C[N+]1(C)C2CCC1CC(OC(=O)C(O)c1ccccc1)C2` (stereo unspecified) was tested. Which “IRF Lucia reporter activity” value (RAW-Dual [1]) did it give?
Its value is 0.953.

Which “IRF Lucia reporter activity” value (RAW-Dual [1]) does the source give for `COC(=O)C(CC(C)C)NC(=O)c1ccc(NCC(N)CS)cc1-c1cccc2ccccc12.O=C(O)C(F)(F)F` (stereo unspecified) here?
The value was 0.882.

Which “IRF Lucia reporter activity” value (RAW-Dual [2]; [3]) does the source give for `COC(=O)C(CC(C)C)NC(=O)c1ccc(NCC(N)CS)cc1-c1cccc2ccccc12.O=C(O)C(F)(F)F` (stereo unspecified) (library stock concentration (final ~1000-fold dilution): 10 mM) here?
Its value is 0.0714.

What about the “IRF Lucia reporter activity” value (RAW-Dual [2]; agonist: LPS (TLR4) 0.1 ug/mL) of the same compound?
Its value is 0.736.

Which “IRF Lucia reporter activity” value (RAW-Dual [2]; [3]) does the source give for `C[N+]1(C)C2CCC1CC(OC(=O)C(O)c1ccccc1)C2` (stereo unspecified) (library stock concentration (final ~1000-fold dilution): 10 mM) here?
Its value is 1.01.

And the “IRF Lucia reporter activity” value (RAW-Dual [2]; agonist: LPS (TLR4) 0.1 ug/mL)?
The value was 1.29.

`O=C(Nc1ccc(OC(F)(F)Cl)cc1)c1cnc(N2CCC(O)C2)c(-c2ccn[nH]2)c1` (stereo unspecified) (library stock concentration (final ~1000-fold dilution): 10 mM) was tested. Which “IRF Lucia reporter activity” value (RAW-Dual [2]; [3]) did it give?
Its value is 0.296.

What about the “IRF Lucia reporter activity” value (RAW-Dual [2]; agonist: LPS (TLR4) 0.1 ug/mL) of the same compound?
Its value is 1.27.

For `Cc1ccc(Nc2nccc(N(C)c3ccc4c(C)n(C)nc4c3)n2)cc1S(N)(=O)=O.Cl` (library stock concentration (final ~1000-fold dilution): 10 mM), which “IRF Lucia reporter activity” value (RAW-Dual [2]; [3]) is on record?
Its value is 0.0722.

What about the “IRF Lucia reporter activity” value (RAW-Dual [2]; agonist: LPS (TLR4) 0.1 ug/mL) of the same compound?
Its value is 0.446.

How did the “IRF Lucia reporter activity” value (RAW-Dual [1]) turn out when `Cc1ccc(Nc2nccc(N(C)c3ccc4c(C)n(C)nc4c3)n2)cc1S(N)(=O)=O.Cl` was run?
Its value is 0.646.

`N#Cc1ccc2[nH]c(O)c(-c3ccc(CN4CCOCC4)cn3)c2c1` was tested. Which “IRF Lucia reporter activity” value (RAW-Dual [1]) did it give?
The value was 1.01.

Which results are given for `N#Cc1ccc2[nH]c(O)c(-c3ccc(CN4CCOCC4)cn3)c2c1` (library stock concentration (final ~1000-fold dilution): 10 mM)?
IRF Lucia reporter activity (RAW-Dual [2]; [3]): 0.996; IRF Lucia reporter activity (RAW-Dual [2]; agonist: LPS (TLR4) 0.1 ug/mL): 0.903

Which results are given for `CCn1c(=O)c(-c2cc(NC(=O)Nc3ccccc3)c(F)cc2Br)cc2cnc(NC)cc21` (library stock concentration (final ~1000-fold dilution): 10 mM)?
IRF Lucia reporter activity (RAW-Dual [2]; [3]): 0.671; IRF Lucia reporter activity (RAW-Dual [2]; agonist: LPS (TLR4) 0.1 ug/mL): 0.268

Which “IRF Lucia reporter activity” value (RAW-Dual [2]; [3]) does the source give for `N#Cc1ccc(-c2c(-c3ncn[nH]3)sc(N3CCOCC3)c2C#N)c(F)c1` (library stock concentration (final ~1000-fold dilution): 10 mM) here?
The value was 0.455.

What about the “IRF Lucia reporter activity” value (RAW-Dual [2]; agonist: LPS (TLR4) 0.1 ug/mL) of the same compound?
The value was 10.2.

For `N#Cc1cccc(-c2c[nH]c3ncnc(N4CCOCC4)c23)c1` (library stock concentration (final ~1000-fold dilution): 10 mM), which “IRF Lucia reporter activity” value (RAW-Dual [2]; [3]) is on record?
The value was 0.11.

And the “IRF Lucia reporter activity” value (RAW-Dual [2]; agonist: LPS (TLR4) 0.1 ug/mL)?
The value was 0.291.
